# PubChem BioAssay
# Active and inactive are the calls of the source.
# Legend:
# [1] = binders of probe aFSTL3 on microarray, primary screen, stem cell growth factor project, biochemical, small-molecule microarray, fluorescence 635/667 (AID 1064); details: higher = more signal;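 also: measures binding of the biotinylated anti-FSTL3 antibody to printed compounds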
# [2] = binders from COS7 lysate, DM2A8 probe, primary screen, torsin A project, cell lysate, small-molecule microarray, fluorescence 635/667 (AID 1065); details: higher = more signal, COS7 lysate expressing mutant human TOR1A
# [3] = binders of probe aFGF2 on microarray, primary screen, stem cell growth factor project, biochemical, small-molecule microarray, fluorescence 635/667 (AID 1067); details: higher = more signal;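 also: measures binding of biotinylated aFGF2 protein to printed compounds on slides; z-score merges feature fluorescence and signal-to-noise across triplicate slides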
# [4] = binders of probe aFGF10 on microarray, primary screen, stem cell growth factor project, biochemical, small-molecule microarray, fluorescence 635/667 (AID 1071); details: higher = more signal;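 also: score merges 667 nm spot intensity and signal to noise from triplicate slides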
# [5] = target: Neurogenic locus notch homolog protein 2 (Homo sapiens) (UniProt Q04721); test: Notch2 binders on small-molecule microarrays, primary screen, biochemical, small-molecule microarray, 635 nm fluorescence, stem cell growth factors (AID 1073); details: Notch2 binding, higher = more signal
# [6] = target: Pro-neuregulin-1, membrane-bound isoform (Homo sapiens) (UniProt Q02297); test: NRG1 binders on small-molecule microarrays, primary screen, psychiatric disease protein project, biochemical, small-molecule microarray, fluorescence 635/667 (AID 1075); details: NRG1 binding, 635 nm fluorescence, higher = more signal;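 also: score combines 667 nm spot fluorescence with signal to noise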
# [7] = tested on: Neuregulin-1 EGF-like domain; test: binders of neuregulin-1 EGF-like domain, primary screen, biochemical, small-molecule microarray, 635 nm fluorescence (AID 1081); details: small-molecule microarray binding, higher = more signal;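 also: binding of the protein to compounds printed on small-molecule microarray slides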
# [8] = FRG1 promoter luciferase signal modulators, primary screen, FRG1 inhibition for FSHD, cell-based, C2C12 myotubes, firefly/Renilla luciferase, luminescence (AID 1084); details: higher = more signal, called active from +8 up or from −8 down
# [9] = binders of probe aFST on microarray, primary screen, stem cell growth factor project, biochemical, small-molecule microarray, fluorescence 635/667 (AID 1086); details: higher = more signal;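 also: score merges 667 nm fluorescence with signal-to-noise of each printed compound spot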
# [10] = binders of probe aHhip on microarray, primary screen, stem cell growth factor project, biochemical, small-molecule microarray, fluorescence 635/667 (AID 1087); details: higher = more signal;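 also: score merges spot fluorescence at 667nm with spot signal to noise ratio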
# Neurogenic locus notch homolog protein 2 (Homo sapiens), sequence (Q04721 whole entry, looked up, canonical isoform): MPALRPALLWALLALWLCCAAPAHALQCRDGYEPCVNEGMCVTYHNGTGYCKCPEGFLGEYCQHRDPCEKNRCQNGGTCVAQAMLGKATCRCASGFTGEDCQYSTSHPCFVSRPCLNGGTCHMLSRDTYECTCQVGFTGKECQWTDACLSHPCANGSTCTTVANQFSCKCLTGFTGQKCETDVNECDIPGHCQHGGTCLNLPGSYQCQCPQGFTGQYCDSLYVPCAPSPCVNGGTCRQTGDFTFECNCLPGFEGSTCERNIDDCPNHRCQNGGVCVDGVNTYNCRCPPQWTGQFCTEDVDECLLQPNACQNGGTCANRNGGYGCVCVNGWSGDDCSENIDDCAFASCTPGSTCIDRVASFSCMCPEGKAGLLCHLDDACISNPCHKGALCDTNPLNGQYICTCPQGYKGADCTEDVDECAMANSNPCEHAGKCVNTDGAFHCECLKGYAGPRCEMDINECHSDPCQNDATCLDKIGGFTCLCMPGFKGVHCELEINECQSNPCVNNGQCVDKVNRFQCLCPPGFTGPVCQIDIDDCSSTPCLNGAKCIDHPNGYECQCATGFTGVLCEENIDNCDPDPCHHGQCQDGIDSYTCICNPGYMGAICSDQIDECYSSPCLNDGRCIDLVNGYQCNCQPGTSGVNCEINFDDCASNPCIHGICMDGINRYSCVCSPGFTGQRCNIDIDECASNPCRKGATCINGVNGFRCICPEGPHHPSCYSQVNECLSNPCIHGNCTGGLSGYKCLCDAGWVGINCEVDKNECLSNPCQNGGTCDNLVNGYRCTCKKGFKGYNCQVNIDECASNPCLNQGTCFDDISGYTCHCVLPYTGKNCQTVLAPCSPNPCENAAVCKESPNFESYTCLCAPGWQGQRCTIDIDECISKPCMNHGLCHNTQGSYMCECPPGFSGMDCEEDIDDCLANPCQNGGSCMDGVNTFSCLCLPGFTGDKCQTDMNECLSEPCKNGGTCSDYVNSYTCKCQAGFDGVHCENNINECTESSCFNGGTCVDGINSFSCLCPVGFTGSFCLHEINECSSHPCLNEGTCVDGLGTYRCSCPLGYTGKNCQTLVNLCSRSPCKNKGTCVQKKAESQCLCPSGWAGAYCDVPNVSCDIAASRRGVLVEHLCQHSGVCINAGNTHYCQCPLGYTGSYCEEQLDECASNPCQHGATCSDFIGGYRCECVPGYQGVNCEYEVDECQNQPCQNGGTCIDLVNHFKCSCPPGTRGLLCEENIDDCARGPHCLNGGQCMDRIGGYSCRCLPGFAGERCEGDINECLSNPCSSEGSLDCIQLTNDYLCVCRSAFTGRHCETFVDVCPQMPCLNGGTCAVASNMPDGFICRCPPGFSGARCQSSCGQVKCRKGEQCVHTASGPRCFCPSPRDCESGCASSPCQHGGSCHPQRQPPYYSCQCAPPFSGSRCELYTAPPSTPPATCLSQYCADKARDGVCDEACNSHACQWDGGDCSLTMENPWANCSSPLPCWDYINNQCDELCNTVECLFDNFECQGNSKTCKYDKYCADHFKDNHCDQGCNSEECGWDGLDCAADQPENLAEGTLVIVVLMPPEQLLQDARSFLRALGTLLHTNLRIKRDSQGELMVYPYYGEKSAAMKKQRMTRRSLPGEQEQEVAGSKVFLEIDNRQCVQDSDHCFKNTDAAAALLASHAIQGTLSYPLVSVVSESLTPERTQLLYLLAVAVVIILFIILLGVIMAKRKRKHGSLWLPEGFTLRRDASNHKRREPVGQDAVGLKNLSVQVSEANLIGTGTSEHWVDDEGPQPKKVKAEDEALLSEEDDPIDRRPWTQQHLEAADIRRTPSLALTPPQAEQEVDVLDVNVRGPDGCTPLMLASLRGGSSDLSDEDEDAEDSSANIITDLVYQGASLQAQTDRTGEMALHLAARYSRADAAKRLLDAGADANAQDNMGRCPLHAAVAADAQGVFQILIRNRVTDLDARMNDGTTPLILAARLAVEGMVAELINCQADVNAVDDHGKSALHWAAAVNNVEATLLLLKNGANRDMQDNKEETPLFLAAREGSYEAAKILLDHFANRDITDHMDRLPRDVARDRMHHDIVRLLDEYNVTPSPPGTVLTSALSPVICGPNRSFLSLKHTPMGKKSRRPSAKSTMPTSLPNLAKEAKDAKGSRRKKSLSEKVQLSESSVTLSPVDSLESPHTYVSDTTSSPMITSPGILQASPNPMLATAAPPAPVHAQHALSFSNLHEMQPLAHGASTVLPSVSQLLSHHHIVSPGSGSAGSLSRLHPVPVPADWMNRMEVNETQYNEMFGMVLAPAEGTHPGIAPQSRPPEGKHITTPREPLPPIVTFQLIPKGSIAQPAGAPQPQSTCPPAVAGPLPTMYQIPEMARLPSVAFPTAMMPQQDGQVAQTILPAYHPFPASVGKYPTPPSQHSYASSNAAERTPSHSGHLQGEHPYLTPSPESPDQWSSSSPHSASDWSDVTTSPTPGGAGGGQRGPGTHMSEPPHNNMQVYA
# Pro-neuregulin-1, membrane-bound isoform (Homo sapiens), sequence (Q02297 whole entry, looked up, the tested form may be a part, canonical isoform): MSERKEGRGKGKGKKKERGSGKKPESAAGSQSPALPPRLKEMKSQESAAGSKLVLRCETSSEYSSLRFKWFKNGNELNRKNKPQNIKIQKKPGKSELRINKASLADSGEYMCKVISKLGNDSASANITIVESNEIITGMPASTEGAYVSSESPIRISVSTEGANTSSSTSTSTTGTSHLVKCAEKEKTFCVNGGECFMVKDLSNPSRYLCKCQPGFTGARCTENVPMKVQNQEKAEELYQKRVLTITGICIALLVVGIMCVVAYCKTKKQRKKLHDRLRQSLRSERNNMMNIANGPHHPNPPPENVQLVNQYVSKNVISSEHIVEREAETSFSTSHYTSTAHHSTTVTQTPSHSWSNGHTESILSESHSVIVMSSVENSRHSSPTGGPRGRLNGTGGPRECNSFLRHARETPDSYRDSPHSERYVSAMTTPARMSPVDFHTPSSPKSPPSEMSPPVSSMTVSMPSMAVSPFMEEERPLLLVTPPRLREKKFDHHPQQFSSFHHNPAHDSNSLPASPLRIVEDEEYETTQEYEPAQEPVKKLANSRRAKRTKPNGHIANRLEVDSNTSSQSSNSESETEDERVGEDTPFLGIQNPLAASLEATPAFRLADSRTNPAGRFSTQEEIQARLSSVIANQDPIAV
Structure (SMILES),composite z-score [1],composite z-score [2],composite z-score [3],composite z-score [4],composite z-score [5],composite z-score [6],composite z-score [7],z-score [8],composite z-score [9],composite z-score [10]
O=C(NCC(O)CO)[C@@]1(Cc2ccccc2)N=C(c2ccc(OCCCO)cc2)O[C@H]1c1ccccc1 (stereo not given in full),1.32,0.691,0.16,0.36,-0.0617,1.39,1.26,-1.89 (inactive),1.08,0.415
COC(=O)[C@@]1(Cc2ccc(F)cc2)[C@H]2c3cc(C(=O)N(C)C)n(CCc4c[nH]c5ccc(OC)cc45)c3C[C@H]2CN1C(=O)c1ccccc1,1.1,1.29,0.181,0.175,1.37,0.88,1.36,1.59 (inactive),1.34,0.836
COc1ccc([Si](C)(C)[C@H]2[C@H](CCO)O[C@@]3(C(=O)N(Cc4cccc(N5C(=O)c6cccc7cccc5c67)c4)c4ccccc43)[C@@H]2C)cc1,0.0761,-0.364,0.0253,0.404,-0.136,0.795,1,-1.43 (inactive),-0.26,-0.212
Cc1cc(C)c(C(O)C2C=CC3C(=O)NC(=O)C3N2Nc2ccccn2)c(C)c1 (stereo not given),0.36,0.135,-0.0878,0.0012,0.486,1.65,0.986,1.03 (inactive),0.578,0.0373
CC(C)C(=C=CC[C@H](O)c1ccccc1OCCO)CCO,0.0409,-0.0204,-0.152,0.161,-0.679,0.319,0.614,0.129 (inactive),-0.0031,-0.0994
COC(=O)[C@@]1(Cc2ccc(F)cc2)[C@H]2c3cc(C(=O)N4CCCC4)n(CCc4ccc(OC)c(Br)c4)c3C[C@H]2CN1C(=O)c1ccccc1,0.502,1.27,0.266,0.832,1.83,1.55,1.29,-0.784 (inactive),1.94,1.68
CCCNC(=O)[C@@]1(c2ccc([N+](=O)[O-])cc2)CC(=O)N(CC23CC4CC(CC(C4)C2)C3)[C@@H]1c1ccc(CO)cc1I,0.188,0.388,-0.0644,0.0889,0.906,0.133,1.01,-2.05 (inactive),0.171,0.31
CN(C)CCCC[C@@H]1NC(=O)[C@H]2C[C@@H](C(=O)NCCCCCNC(=O)CS)[C@@H](c3ccc(O)cc3)N2C1=O,0.594,-0.149,-0.203,-0.122,-1.21,0.356,-0.458,0.348 (inactive),-0.576,-0.134
[N-]=[N+]=NCc1ccccc1[C@@H]1OC(c2ccc(OCCCO)cc2)=N[C@]1(Cc1ccccc1)C(=O)O,0.221,0.163,0.0909,1.04,0.526,1.57,1.25,2.29 (inactive),0.461,-0.0581
COC(=O)c1nc2oc1CC[C@@H](CO)NC(=O)N(C)Cc1cn(nn1)C[C@H](Cc1ccccc1)NC2=O,0.0478,-0.871,-0.0982,0.0055,0.242,1.01,1.09,-0.605 (inactive),-0.324,-0.226
CCCC[C@H]1C[C@@H]1[C@@H]1N(P(=O)(c2ccccc2)c2ccccc2)[C@](CO)(c2ccccc2)CC12CC2,0.488,-0.363,0.0231,0.106,1.44,0.936,1.05,0.273 (inactive),1.03,0.235
COc1ccc([Si](C)(C)[C@@H]2[C@@H](CCn3cc([C@H](O)c4ccccc4)nn3)O[C@]3(C(=O)N(C)c4ccccc43)[C@H]2C)cc1,-0.266,0.356,-0.0468,0.181,0.0572,0.0939,0.448,-1.31 (inactive),-0.108,-0.391
Cc1ccc(N2C(=O)c3ccccc3[C@@H](C(=O)NCC(C)C)[C@@H]2c2ccc(CO)cc2)nc1,0.341,-0.751,-0.161,-0.494,-1.07,-0.265,0.346,-0.788 (inactive),-0.473,-0.0645
O=C1OCCC/C=C\[C@H]2OC34C=CCN(Cn5nnc6ccccc65)C(=O)[C@H]3N(CCCO)C(=O)[C@@H]4C12 (stereo not given in full),0.415,-0.652,-0.017,-1,-0.936,0.995,1.13,-0.126 (inactive),-1.28,-0.271
CC(C)C(O)C1C=CC2C(=O)N(C)C(=O)C2N1N1CCCCC1 (stereo not given),-0.201,-0.145,-0.0412,0.651,1.51,0.856,1.24,0.554 (inactive),0.772,-0.0391
O=C(NCC(F)(F)F)[C@@H]1c2ccccc2C(=O)N(Cc2ccccc2)[C@H]1c1ccc(CO)cc1,1.16,0.299,-0.0637,-0.358,-0.514,0.0291,0.432,-1.3 (inactive),-0.419,-0.0078
CCOC(=O)C=Cc1cccc(OC)c1O,-0.0086,0.689,-0.0894,-0.572,-1.37,-0.196,0.189,6.99 (inactive),-0.722,-0.439
